Bioassay records as filed in PubChem BioAssay.
Pf apPOL inh = Pf-apPOL inhibitors, biochemical, fluorescence; Plasmodium falciparum apicoplast DNA polymerase (apPOL); Recombinant Pf-apPOL, molecular beacon fluorescence, 1.5 h; inhibition, % at 10 µM; 0.25% of 210,000 active
mHTT-CaM PPI inh = mutant huntingtin-calmodulin interaction inhibitors – biochemical, AlphaScreen, primary screen; AlphaScreen His-mHTT/GST-CaM binding, luminescence; inhibition, % at 15 µM; 3.6% of 190,000 active; P42858; AID 1671202, 2021
Of the large screens only hits and unclear results are named; the others gave an inactive call. Rows were chosen to be rich in hits. Some 3.6% of all compounds tested hit in one or more screens of this group. Cut-off read from the data, not from the text of the source: active = inhibition above about 50%; inactive = the rest.

CC(=O)n1cc(/C=C2\C(=O)NN(c3ccccc3)C2=O)c(-c2ccc(F)cc2)n1	mHTT-CaM PPI inh 54
Cc1ccc(NCC(O)Cn2c(C)c(C)c3ccccc32)c(C)c1 (stereo unspecified)	mHTT-CaM PPI inh 82
COc1ccc(Nc2nc(N)nc(CN3CCCCC3)n2)cc1	none
CCOc1ccc(C2CCC(=O)NC2=O)cc1 (stereo unspecified)	none
Cc1ccc(-c2c3c(nc4sc(C(N)=O)c(N)c24)CCCC3)o1	none
O=C(CSC1CCCC1)NCCOc1ccc(-c2ccccn2)nn1	mHTT-CaM PPI inh 100
COC(=O)c1ccc(NC(=O)CSc2nc(=O)[nH]c3c2CCC3)cc1	none
COc1cccc(C2C(C#N)=C(N)Oc3n[nH]c(C)c32)c1 (stereo unspecified)	none
Cc1[nH]c2ccccc2c1C(=O)CN1CCCCC1	none
O=[N+]([O-])c1ccc2nc(Cl)c(Cl)nc2c1	none (no result: Pf apPOL inh)
COc1ccc(OC)c(C2N(c3cc(C)on3)C(=O)C3CCCN32)c1 (stereo unspecified)	none
COc1ccccc1NC(=O)N1CCc2c(c(COCc3cccc(F)c3)nn2C)C1	none
CCC(C)c1ccc(NC(=O)COc2ccccc2OC)cc1 (stereo unspecified)	none
CCCCCc1cc(=O)oc2c(C(CCN3CCCC3)c3ccc4c(c3)OCO4)c(OC)cc(OC)c12 (stereo unspecified)	mHTT-CaM PPI inh 100
O=C(CN1CCOCC1)N1CCCC2(C1)Nc1ccccc1NC2=NCc1ccccc1 (stereo unspecified)	mHTT-CaM PPI inh 91
O=S(=O)(Nc1nc2n(n1)C(c1ccccc1)C=C(c1ccc(Cl)cc1)N2)c1ccccc1 (stereo unspecified)	none
CCOC(=O)C1CCN(c2nc(-c3ccc(C)cc3)nnc2C)CC1	none
COc1cc(OC)c(C2N(c3ccc(Cl)c(Cl)c3)C(=O)C3CCCN32)cc1OC (stereo unspecified)	mHTT-CaM PPI inh 98
Cc1nc(C)c(Cc2ccc(Cl)cc2)c(N2CCN(C(=O)C3CC3)CC2)n1	none
Cc1ccc(C2C3=C(CCCC3=O)N=C3c4ccccc4C(=O)C32)cc1 (stereo unspecified)	mHTT-CaM PPI inh 59
O=C1CCC(=O)N1c1nc2n(n1)C(c1ccccc1)C=C(c1ccc(Cl)cc1)N2 (stereo unspecified)	mHTT-CaM PPI inh 77
COc1ccc2c(Cl)c(C(=O)Nc3cc(C)ccc3C)sc2c1Cl	none
O=C(NCCCCc1ccccc1)C1CCCN1S(=O)(=O)c1ccccc1 (stereo unspecified)	none
CC(C)(C)n1nc2c(c1-n1cccc1)CN(C(=O)C1COc3ccccc3O1)C2 (stereo unspecified)	none
Cn1nc(C(=O)N2CCc3[nH]ncc3C2)c2ccccc21	none
Cc1ccc(C(=O)N2CCc3c(nc[nH]c3=O)C2)cc1F	none
O=C(Nc1nnc(C2CC(=O)N(c3ccccc3)C2)o1)c1ccc(Br)cc1 (stereo unspecified)	none
COc1ccc(CNC(=O)Nc2nnc(-c3cccs3)o2)cc1	none
O=C(c1nn2c(c1Cl)NC(c1cccs1)CC2C(F)(F)F)N1CCCC1 (stereo unspecified)	none
CNc1ccc(C(=O)N2CCOC(COc3ccc4c(c3)CCCC4)C2)cc1 (stereo unspecified)	mHTT-CaM PPI inh 52
Cc1ccc(S(=O)(=O)N=C2NC(=O)/C(=C/c3ccccn3)S2)cc1	none
CSc1cccc2sc(N(CCN(C)C)C(=O)c3ccc(N(C)C)cc3)nc12	none
CN1CCN(Cc2c(O)ccc3c2OC(=Cc2c[nH]c4ccccc24)C3=O)CC1	none
Cc1cc(=O)n2ccc(CN3CCCCC3)c(O)c2n1	mHTT-CaM PPI inh 92
COc1ccc(O)c(C2=NC3(CCN(C(C)C)CC3)NC(c3ccccc3O)C2)c1 (stereo unspecified)	none
N#CC1=C(N)Oc2cc(N)ccc2C1c1ccc(Cl)c(Cl)c1 (stereo unspecified)	mHTT-CaM PPI inh 75
O=[N+]([O-])c1cc(CN2CCOCC2)c(O)c2ncccc12	mHTT-CaM PPI inh 100
CCCC(C(=O)O)N1C(=O)C(=Cc2ccccc2OC)SC1=S (stereo unspecified)	mHTT-CaM PPI inh 60.0
CCOc1cc([N+](=O)[O-])cc(/C=C2\SC(=O)NC2=O)c1O	Pf apPOL inh 71
O=C(Cc1csc(Nc2cccc(C(F)(F)F)c2)n1)NCc1cccs1	none
O=C(NCc1cc(F)ccc1F)C1CCc2sc(C(=O)N3CCCC3)cc2C1 (stereo unspecified)	none
COc1ccc(Cl)cc1C(=O)N1CCN(c2ccccc2F)CC1	none
O=S(=O)(c1ccc2[nH]c3c(c2c1)CCCCC3)N1CCCCC1	mHTT-CaM PPI inh 76
COc1cc(C=Nc2ccc(Nc3ccccc3)cc2)cc(OC)c1OC	mHTT-CaM PPI inh 76
O=C(CC1CCN(S(=O)(=O)c2cccs2)CC1)NC1CCCC1	none
Cn1c(=O)c2c(nc3n(Cc4ccco4)c(-c4ccc(F)cc4)cn23)n(C)c1=O	none
COc1ccc(CNc2ccc3c(c2)CCC3)cc1Br	mHTT-CaM PPI inh 77
COCCNC(=O)c1cnn2c(C)c(Cc3ccc(F)cc3)c(C)nc12	none
COc1ccc(S(=O)(=O)N2CCCc3cc(NC(=O)Cc4cccs4)ccc32)cc1	none
COc1ccccc1C(=O)N1CCCC(C)(C(=O)NCc2ccc(C)cc2)C1 (stereo unspecified)	none
CC(C)(C)Oc1ccc(C(=O)N(Cc2ccc(F)cc2)C2CCOC(C)(C)C2)cc1 (stereo unspecified)	mHTT-CaM PPI inh 56
